Bioassay records (PubChem)
Hits are enriched below; roughly 1.5% of the tested compounds scored in any of these assays.
IDE cell inh = inhibitors of human insulin-degrading enzyme in cells; P14735; HEK cells, FAbetaB cleavage, fluorescence polarization; inhibition, % at 5.59 µM; actives 0.41% (n = 320,000);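 active = percent inhibition above the average of all tested compounds plus 3 SD, set per screening campaign, cut at about 16% in these data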;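 note: IDE supplied by intact live HEK cells; FP after avidin binding of uncleaved biotin substrate so inhibition keeps polarization high; 0% = DMSO wells and 100% = 60 µM reference IDE inhibitor Ii1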
Target sequence (P14735 whole entry, looked up): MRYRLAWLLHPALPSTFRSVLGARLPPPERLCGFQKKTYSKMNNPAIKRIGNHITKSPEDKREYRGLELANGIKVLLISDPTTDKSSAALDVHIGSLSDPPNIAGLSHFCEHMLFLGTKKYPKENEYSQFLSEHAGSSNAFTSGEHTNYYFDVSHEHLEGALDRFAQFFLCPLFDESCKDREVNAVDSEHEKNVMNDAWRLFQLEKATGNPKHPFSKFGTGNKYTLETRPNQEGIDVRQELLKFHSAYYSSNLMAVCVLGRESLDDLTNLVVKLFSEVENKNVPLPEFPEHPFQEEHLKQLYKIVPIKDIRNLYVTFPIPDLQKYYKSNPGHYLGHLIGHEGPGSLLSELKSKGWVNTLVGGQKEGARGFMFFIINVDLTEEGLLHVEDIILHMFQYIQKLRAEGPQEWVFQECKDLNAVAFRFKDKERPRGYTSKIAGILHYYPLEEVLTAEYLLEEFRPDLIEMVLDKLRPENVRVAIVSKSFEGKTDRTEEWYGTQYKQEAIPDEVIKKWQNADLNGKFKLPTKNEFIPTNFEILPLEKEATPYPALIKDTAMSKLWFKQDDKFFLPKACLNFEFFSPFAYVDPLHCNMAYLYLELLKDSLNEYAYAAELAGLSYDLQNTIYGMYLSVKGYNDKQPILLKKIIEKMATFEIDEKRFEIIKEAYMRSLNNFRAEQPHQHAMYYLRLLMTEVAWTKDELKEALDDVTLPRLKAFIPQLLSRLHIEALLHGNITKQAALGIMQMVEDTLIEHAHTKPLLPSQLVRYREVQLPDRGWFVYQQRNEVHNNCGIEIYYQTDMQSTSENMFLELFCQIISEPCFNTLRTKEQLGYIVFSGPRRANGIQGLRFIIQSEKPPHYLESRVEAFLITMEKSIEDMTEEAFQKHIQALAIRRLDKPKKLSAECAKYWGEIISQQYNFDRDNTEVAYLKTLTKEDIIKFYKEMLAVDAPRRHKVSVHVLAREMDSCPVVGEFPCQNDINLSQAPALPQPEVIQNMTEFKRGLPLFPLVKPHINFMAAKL
IDE act = activators of human insulin-degrading enzyme in cells | P14735 | actives 0.073% (n = 340,000) | AID 493087 | HEK cells, FAbeta-B cleavage, fluorescence polarization; 0% vehicle, 100% cell-free pure enzyme wells | activation, % at 5.96 µM;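 active = activation above the mean of all tested compounds plus 3 SD, set per screening campaign, cut at about 17% in these data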
CRFR2-BP ag = CRF-BP/CRF-R2 complex agonism. activation, % at 13.2 µM. actives 0.46% (n = 350,000). HEK293 CRF-R2/CRF-BP, calcium dye fluorescence (FLIPR); percent of saturating CRF peptide response;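 active = activation of at least 50%, plus an integration ratio under a set limit after plate pattern correction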;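 note: plate controls were neutral control wells without compound for no effect and CRF at EC100 for full effect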
Cardiac RTF inh = cardiac RTF calcium desensitization. actives 0.12% (n = 340,000). IANBD-labeled cardiac RTF, Ca2+ fluorescence. AID 493244. inhibition, % at 7.15 µM. P19429+P45379;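 active = inhibition above the mean inhibition of all tested compounds plus 3 SD, cut at about 17% in these data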;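 note: assay run at fixed EC70 calcium of 1.6 mM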
CRFBP-R2 block = antagonists of CRF-binding protein/CRF-R2 receptor complex; HEK293 CRF-R2/CRF-BP, CRF-induced calcium fluorescence; inhibition, % at 11.8 µM; actives 0.59% (n = 350,000);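 active = inhibition of the ligand-induced calcium signal above about 50% at the single tested concentration, limit read from the data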
RTF Ca sens act = increases calcium sensitivity of human cardiac regulated thin filaments | IANBD-labeled TnC RTF fluorescence at EC20 calcium; 0% EC20 calcium, 100% full calcium | activation, % at 7.2 µM | actives 0.24% (n = 340,000);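 active = activation above the mean over all tested compounds plus 3 SD, cut at about 30% in these data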;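 note: rise in fluorescence read as greater calcium sensitivity of cardiac thin filaments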
Numbers without * were called inactive; i = inactive; / = no result shown.

SMILES | IDE cell inh | IDE act | CRFR2-BP ag | Cardiac RTF inh | CRFBP-R2 block | RTF Ca sens act
Cc1ccc(S(=O)(=O)/N=C(/Nc2ccc([N+](=O)[O-])cc2)c2ccccc2)cc1 | 5 | 5 | 4 | 6 | -14 | 3
N#C/C(=C/c1ccc(N2CCCCCC2)o1)c1ccc(Cl)cc1 | 0 | -17 | 21 | -42 | 0 | 36*
c1cnc2ccc3ncccc3c2c1 | -3 | -3 | 5 | -8 | 11 | 6
N#Cc1cccc(NC(=O)CSc2ccc3c4c(cccc24)C(=O)c2ccccc2-3)c1 | 16 | -12 | 224* | -58 | -219 | 42*
C=CCn1c(SCC(=O)Nc2c(C)cccc2C)nnc1-c1ccncc1 | 0 | 3 | 2 | -27 | 52* | 7
Cc1ccccc1NS(=O)(=O)c1cc2c(cc1C)NC(=O)CO2 | 1 | -3 | 60* | -9 | -85 | 0
Cc1noc(C)c1CCC(=O)N1CCCC(CCC(=O)NCc2ccccc2F)C1 (stereo unspecified) | 2 | / | -3 | / | 10 | /
CC(NC(=O)c1ccc(NC(=O)CC2SC(N3CCCC3)=NC2=O)cc1)c1ccccc1 (stereo unspecified) | 4 | 1 | -3 | -7 | 2 | 0
COc1ccc(N=Cc2c(O)c3ccccc3n2C(C)=O)cc1 | -4 | -22 | 99* | -16 | -67 | 16
Cc1ccc(S(=O)(=O)Oc2ccc(C(c3c(C)[nH][nH]c3=O)c3c(C)[nH][nH]c3=O)cc2)cc1 | 0 | 2 | 126* | 3 | -160 | -8
COC(=O)c1c(NC(=O)CN2CCC3(O)CCCCC3C2c2ccc(OC)cc2OC)sc(C)c1C (stereo unspecified) | 4 | 0 | 2 | -18 | 6 | 5
COc1cccc(CN2CCC(Oc3ccc(C(=O)NCc4ccccn4)cc3)CC2)c1O | / | 7 | 0 | 0 | 107* | -7
O=C1c2ccccc2C(=O)C1(O)O | 2 | / | / | / | / | /
Cn1nc(-c2ccccc2)c2nc3ccccc3nc21 | 1 | -3 | 253 | -9 | -205 | 52*
O=C(O)c1cnc(-c2ccccc2)nc1Sc1ccc(Cl)cc1 | 6 | 1 | -3 | -1 | 55* | 3
Fc1ccc(Br)cc1C1C=C(c2ccc(Br)s2)Nc2ncnn21 (stereo unspecified) | 16 | -19 | 29 | -69 | 1 | 73*
O=C(CN1C(=O)NC2(CCCCCC2)C1=O)Nc1ccc(Br)cc1Br | 2 | 7 | 1 | -6 | -15 | 3
O=C(Nc1cc(C(=O)N2CCCC2)ccc1N1CCCC1)c1ccccc1F | 0 | 3 | -1 | -2 | 3 | 2
COc1ccccc1-c1ccc(/C=C2/C=C(C)OC2=O)o1 | 1 | -5 | 13 | -10 | -5 | 9
CC(=O)Nc1ccc(OCC(O)CN2C(C)(C)CC(O)CC2(C)C)cc1 (stereo unspecified) | -2 | 3 | -2 | -4 | 53* | 5
Cc1cc2nc3c(=O)n(C4CCCCC4)c(=O)[nH]c3nc2cc1N | / | -7 | 380 | i | -349 | 566*
O=C(NNC(=S)NC(=O)c1ccccc1Cl)c1cccc([N+](=O)[O-])c1 | 3 | 4 | 65* | 2 | 36 | -1
C[C@H](NC(=O)c1ncn2c1C(=O)NC[C@@H]2C)C(=O)OC(C)(C)C | / | / | -1 | / | -1 | /
O=Cc1ccc2ccc3cccnc3c2n1 | 7 | 4 | -4 | -8 | 2 | -2
O=C1CC(N2CCOCC2)C(=O)N1c1ccccc1Cl (stereo unspecified) | 5 | 1 | 0 | 2 | -4 | 4
SMILES | IDE cell inh | IDE act | CRFR2-BP ag | Cardiac RTF inh | CRFBP-R2 block | RTF Ca sens act
COc1cccc(CNC(=O)C2CCN(S(=O)(=O)c3ccc4c(c3)CC(C)N4C(C)=O)CC2)c1 (stereo unspecified) | 4 | 3 | -2 | -11 | 7 | 2
Cc1cccc(/C=C2/S/C(=N/N=C3\CC4CCC3(C)C4(C)C)NC2=O)c1 (stereo unspecified) | 4 | -1 | 3 | -3 | 50* | 0
COc1ccc(Cn2c(C)nc3c(c(=O)c4ccccc4n3C)c2=O)cc1 | 2 | -1 | 0 | -5 | -4 | -3
CC(=O)NC1=NN(C(C)=O)C(C)(c2ccccn2)S1 (stereo unspecified) | 1 | 8 | 7 | 6 | 52* | -3
CC(NC(=O)CN1C(=O)NC2(CCCCCC2)C1=O)c1ccccc1 (stereo unspecified) | 2 | -1 | 1 | -8 | -6 | 0
CC(C)N(CCn1c(=S)[nH]c2ccccc2c1=O)C(C)C | 2 | -3 | 50* | -18 | 5 | 4
CC1=CC(c2ccc(Cl)cc2)n2nc(NC(=O)CCC(=O)O)nc2N1 (stereo unspecified) | -1 | -2 | -1 | -17 | 4 | 3
O=C(NNC(=S)Nc1cccc(C(F)(F)F)c1)c1ccc(Cl)cc1Cl | -4 | 3 | 54* | -2 | 27 | -5
CC1=C(C#N)C(=O)NC1(C)O (stereo unspecified) | / | / | -2 | / | 12 | /
O=C1CSC(=S)N1/N=C/c1c(F)cccc1F | 0 | -2 | 0 | 7 | -3 | 3
O=C(CCN1C(=O)/C(=C\c2cccc(Br)c2)SC1=S)N1CCOCC1 | 7 | 4 | 0 | 0 | 64* | -3
Cc1cc(C)cc(N(C(C)C(=O)NCc2ccc3c(c2)OCO3)S(C)(=O)=O)c1 (stereo unspecified) | -2 | 5 | 1 | -15 | 16 | 2
O=C(C1CCN(S(=O)(=O)c2cccc3cccnc23)CC1)N1CCN(c2ccccc2)CC1 | 0 | -5 | 0 | 3 | 18 | 1
O=Cc1cn(-c2ccccc2)nc1-c1ccc2c(c1)OCCO2 | 6 | 0 | 5 | -19 | 61* | 10
COc1ccc(N=C2S/C(=C\c3ccc(N4CCOCC4)o3)C(=O)N2CCc2c[nH]c3ccccc23)cc1 | 7 | -21 | / | -28 | / | 32*
C=CCSc1nc2c(cc1C#N)CCC2 | -3 | 5 | 1 | -5 | 18 | 1
CCCCc1ccc(NC(=S)Nc2cccnc2)cc1 | -2 | 5 | -2 | -8 | 53* | 4
COc1ccc(CC(=O)N2CCN=C2SCc2cccc([N+](=O)[O-])c2)cc1 | -1 | 4 | 3 | -1 | 7 | 5
COc1ccc2nc3ccccc3[n+]([O-])c2c1 | / | 7 | 58* | -33 | 7 | 23
Cc1cccc(CCN2CCN=C2Nc2ccccc2)c1 | 1 | -1 | 56* | 6 | 10 | -3
S=C(NCc1ccc(Cl)c(Cl)c1)Nc1ccc2c(c1)OCO2 | 2 | 0 | 0 | -41 | 69* | -2
